Source: PubChem BioAssay AID504558 (Broad Institute, 2011)
The campaign covered roughly 350,000 compounds. About 2,400 (0.69%) were called active. This excerpt belongs to a sample that is enriched for actives. Unmarked numbers belong to inactive results. Rule as the data show it: active = inhibition above about 41%; inconclusive = no clear call, values can overlap the other calls; inactive = below that.

Test: EBV LMP1-driven NF-kappaB luciferase reporter inhibitors, primary screen, cell-based, luminescence, single point (AID 504558);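 also: 0% = neutral control wells and 100% = reference inhibitor control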
Conditions: LMP1-induced NF-kappaB luciferase reporter cells, at 12.5 µM, hits give high values

Row | Structure (SMILES) | inhibition
1 | CC(=O)OC1C2(CC3N4C(=O)C5(CO)SSC4(CC31O)C(=O)N5C)OC(C)C(C)(C)C2=O (stereo not given) | 86.8% (active)
2 | COc1cccc(-c2nc3ccc(N4CCN(C)CC4)cc3[nH]2)c1 | 55.9% (active)
3 | O=C(c1ccccc1)C(O)(CN1CCCCC1)c1ccccc1 (stereo not given) | 10.5%
4 | CCC/C(=N\O)c1c[nH]c2ccccc12 | -1.7%
5 | COc1ccc2c(c1)[C@]13CCCCC1C(C2)N(C)CC3 (stereo not given in full) | -1.94%
6 | CN1CCN(c2cc(N3CCNCC3)ccc2[N+](=O)[O-])CC1 | -3.51%
7 | c1cc2c(cc1[C@H]1OC[C@H]3[C@@H]1CO[C@@H]3c1ccc3c(c1)OCO3)OCO2 | -19.4%
8 | O=C(NCC1=C(c2ccc3ccccc3c2)C[C@@H]2CC[C@H]1N2Cc1ccco1)c1cccs1 | 1.8%
9 | CCCC[N+]1(C)C2CC(OC(=O)C(CO)c3ccccc3)CC1C1OC12 (stereo not given) | -0.864%
10 | CCOC(=O)CC(SP1(=S)OCC2(CCCCO2)C(C2CCCCO2)O1)C(=O)OCC (stereo not given) | -9.32%
11 | COC1C(O)C(C)OC(OC2CCC3(C=O)C(CCC4C3CCC3(C)C(C5=CC(=O)OC5)CCC43O)C2)C1O (stereo not given) | 89.7% (active)
12 | CC=C(C)C(=O)OC1CCN2CC=C(COC(=O)C(O)(C(C)OC)C(C)(C)O)C12 (stereo not given) | -5.68%
13 | NCCc1c[nH]c2ccc(O)cc12 | 0.174%
14 | CN(C)CCN(CC1CCCN(Cc2ccccc2F)C1)C(=O)Cc1ccc(F)c(F)c1 (stereo not given) | -8.27%
15 | CCN1C(=O)C(=Cc2c(C)n(CC(=O)NCC3CCCO3)c3ccccc23)C(=O)N(CC)C1=S (stereo not given) | 0.11%
16 | Clc1cccc(Cl)c1Cl | -0.913%
17 | CN1CCN(Cc2ccc(OC(F)(F)F)cc2)CC1 | -6.99%
18 | CCOc1ccc(-c2cc(C)[n+](CCN(CC)CC)c(-c3ccc(OCC)cc3)c2)cc1 | 34.1%
19 | Cc1ccc(-c2nn(CCC#N)cc2C(=O)O)cc1C | -6.4%
20 | C[C@]12CC[C@H](O)C[C@H]1CC[C@@H]1C2CC[C@]2(C)[C@@H](C3=CC(=O)OC3)[C@@H](O)C[C@]12O (stereo not given in full) | 37%
21 | O=C1C2(Cl)C3(Cl)C4(Cl)C(Cl)(Cl)C5(Cl)C3(Cl)C1(Cl)C5(Cl)C24Cl (stereo not given) | 6.24%
22 | CCC(C)(O)C(=O)OC1C(=O)OC2CC3C(C)=CC(=O)C(O)C3(C)C3C4(O)OCC23C1C(C)C4O (stereo not given) | 93.7% (active)
23 | CCC(=O)OC(Cc1ccccc1)(c1ccccc1)C(C)CN(C)C (stereo not given) | 0.604%
24 | CN(C)C(=O)Oc1ccc(NC(=O)N2CCOCC2)cc1 | 3.17%
25 | CC(C)c1c(CN(C)C(C)Cc2ccccc2)n(C)n(-c2ccccc2)c1=O (stereo not given) | 46.3% (active)
